Mac1 fbg inh = blocks human CD11b/CD18 adhesion to fibrinogen. K562 CD11b/CD18 adhesion to fibrinogen, ATPlite luminescence; Mn2+ added to activate the integrin. inhibition, % at 10 µM. P05107+P11215. AID 1497. actives 0.54% (n = 93,000);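 active = primary inhibition of 50% or more at 10 µM, then 40% or more on retest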
CYP2C19 act = activators of human cytochrome P450 2C19 | P33261 | recombinant CYP2C19, luciferin-H EGE luminescence; hits give high values; 0 = fully inhibited enzyme, 1 = untreated enzyme | activation factor at 5 µM | 96,000 tested, under 10 active | AID 1025;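 active = activation factor of at least 2 at 5 µM in the primary screen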
Target sequence (P33261 whole entry, looked up): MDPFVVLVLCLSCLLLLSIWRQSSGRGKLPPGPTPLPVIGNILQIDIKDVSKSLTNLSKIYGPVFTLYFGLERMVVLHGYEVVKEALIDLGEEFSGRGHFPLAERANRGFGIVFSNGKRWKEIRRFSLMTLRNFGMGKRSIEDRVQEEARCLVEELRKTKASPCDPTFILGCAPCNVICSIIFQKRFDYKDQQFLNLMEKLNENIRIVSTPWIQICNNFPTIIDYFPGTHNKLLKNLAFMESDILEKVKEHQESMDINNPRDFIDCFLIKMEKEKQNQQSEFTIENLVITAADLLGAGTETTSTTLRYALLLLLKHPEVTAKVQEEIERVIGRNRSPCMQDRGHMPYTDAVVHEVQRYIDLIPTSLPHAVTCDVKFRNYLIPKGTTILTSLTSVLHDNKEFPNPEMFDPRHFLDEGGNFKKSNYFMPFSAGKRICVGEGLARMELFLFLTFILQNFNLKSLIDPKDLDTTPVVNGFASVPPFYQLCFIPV
CYP2C9 activ = increases human cytochrome P450 2C9 activity; recombinant CYP2C9, luciferin-H conversion, luminescence; hits give high values; factor 1 = untreated enzyme, 0 = blocked; actives 1.4% (n = 96,000); AID 1024; activation factor at 5 µM; P11712;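 active = activation factor of 2 or more for CYP2C9 at a 5 µM dose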
CYP2C19 inh = blocks human cytochrome P450 2C19. P33261. CYP2C19 Supersomes, luciferin-H EGE luminescence, 30 min. inhibition, % at 5 µM. actives 21% (n = 96,000). AID 778;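 active = CYP2C19 inhibition above a set limit at 5 µM in the primary screen, cut at about 50% in these data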
Mac1 fbg enh = enhancers of human CD11b/CD18 binding to fibrinogen; K562 CD11b/CD18 adhesion to fibrinogen, ATPlite luminescence; actives 0.07% (n = 93,000); activation, % at 10 µM; P05107+P11215;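 active = 10 µM primary screen giving 50% or more activity, confirmed by 40% or more on retest at that dose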
CYP2C9 inh = blocks human cytochrome P450 2C9. P11712. CYP2C9 Supersomes, luciferin-H conversion, luminescence. inhibition, % at 5 µM. actives 20% (n = 96,000). AID 777;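 active = blocking of liver enzyme CYP2C9 beyond about 50% at 5 µM, limit read from the data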
Numbers stand for hits; 0 = inactive; - = no result shown. In the library only some 28% were active in any assay of this set; here they are far more common.

SMILES	Mac1 fbg inh	CYP2C19 act	CYP2C9 activ	CYP2C19 inh	Mac1 fbg enh	CYP2C9 inh
Cc1noc2nc(-c3cccs3)cc(-c3nnc4n3CCCCC4)c12	0	0	0	0	0	0
Cc1csc(NC(=O)CSc2nc3ccccc3c(=O)[nH]2)n1	0	0	0	0	0	55
CCCCNC(=O)/C=C/c1ccc(OC)c(Br)c1	0	0	0	0	0	0
Cc1ccc(Cn2c(-c3nonc3N)nc3ccccc32)cc1	0	0	0	0	0	0
CCOC(=O)c1cnc(SCC(C)C)nc1N	-	0	0	50	-	0
COc1cc2c(cc1OC)C(Nc1ccccc1)=NC(C)(C)C2	0	-	-	-	0	-
COc1ccc(N2CCN(C(=O)c3ccc(C)c(Cl)c3)CC2)cc1	0	0	0	0	0	0
O=C(OCc1nc2ccc(Cl)cc2n1CCO)c1ccc2c(c1)OCO2	-	0	0	0	-	0
c1ccc(-c2ccc(OCCCn3cncn3)cc2)cc1	0	0	0	70	0	71
Cc1ccc(C)c(Oc2nnnn2-c2ccccc2)c1	0	0	0	93	0	0
Cc1c(C(=O)NCCc2ccc3c(c2)OCCO3)oc2ccccc12	0	0	0	86	0	82
COc1ccc(/C=N/NS(=O)(=O)c2ccc(C)cc2)cc1OC(=O)c1ccccc1	0	0	0	0	0	0
Cn1c(SCC(=O)NC2CC2)nnc1-c1cccc(NC(=O)c2ccccc2F)c1	-	0	0	0	-	0
Cc1ccc(NS(=O)(=O)c2ccc(OCC(=O)NCc3ccncc3)cc2)cc1	0	-	-	-	0	-
COc1ccc(N2CCN(C(=O)CN3C(=O)c4ccccc4S3(=O)=O)CC2)cc1	0	0	0	0	0	0
COc1ccc(-c2nnc(SCC(=O)NCc3ccco3)o2)cc1	0	0	0	65	0	0
COCC(C)n1c(SCC(=O)NNC(=O)c2ccc(F)cc2)nc2ccccc2c1=O (configuration not stated)	0	-	-	-	0	-
CC(C)Cc1ccc(C(C)C(=O)Nc2nccs2)cc1 (configuration not stated)	0	0	0	51	0	68
CC(C)C(=O)Nc1ccc2c(c1)C(=O)N(CCC(=O)O)C2=O	0	0	0	0	0	0
O=C(c1ccc(Cl)cc1)C(Cn1cncn1)C(Sc1ccccc1)c1ccccc1 (configuration not stated)	0	0	0	98.5	0	100.3
CS/C(=N\S(=O)(=O)c1cccs1)NC(=O)CSc1nc2ccccc2s1	0	0	0	80	0	100
Cc1ccc2cc3cc(C(=O)N4CCN(C(=O)c5ccco5)CC4)sc3nc2c1	0	0	0	63.6	0	0
Cc1ccc(-c2nc3cnccn3c2Nc2ccc3c(c2)OCO3)o1	0	0	0	97.3	0	81.8
COc1ccc(-n2nnnc2SCC(=O)c2ccc3c(c2)OCCO3)c(OC)c1	0	0	0	0	0	0
COc1ccc(NC(=O)CN2CCN(CC(=O)Nc3cc(OC)cc(OC)c3)CC2)cc1	0	0	0	55.5	0	61.2
SMILES	Mac1 fbg inh	CYP2C19 act	CYP2C9 activ	CYP2C19 inh	Mac1 fbg enh	CYP2C9 inh
O=C(CSc1nnc(-c2ccco2)n1-c1ccccc1)N1CCOCC1	0	0	0	0	0	0
CCOc1cc(/C=N/NC(=O)c2cccc([N+](=O)[O-])c2)ccc1OS(=O)(=O)c1ccccc1	-	0	0	57.2	-	59.1
O=S(=O)(/N=C(/c1ccc(F)cc1)N1CCCCC1)c1ccc(Cl)cc1	0	-	-	-	0	-
CCN(CC)S(=O)(=O)c1cccc(-c2nnc(SCC(=O)NC)n2CCc2ccccc2)c1	0	0	0	0	0	0
CC(C)OC(=O)CSc1nnc(-c2ccccc2)n1N	0	0	0	60	0	0
COCCNC(=O)COc1ccc(Br)cc1Cl	0	0	0	0	0	0
CC(=O)Nc1nonc1-n1nnc(C(=O)NCc2ccccc2)c1C	0	0	0	83	0	70
Nc1c(NCc2ccccc2F)c(=O)[nH]c(=O)n1Cc1ccccc1	0	0	0	63.0	0	74.8
CC(CCc1ccccc1)NC(=O)c1cncc(Br)c1 (configuration not stated)	0	0	0	0	0	0
COc1ccc(N2CCN(c3oc(COc4ccc(Cl)cc4)nc3C#N)CC2)cc1	0	0	0	0	0	50
O=C(COC(=O)c1ccccc1NCc1ccco1)Nc1ccc2c(c1)OCO2	0	0	0	0	0	0
O=C(O)C1CCN(C(=O)NC2CCCCC2)CC1	0	0	0	0	0	0
O=C(Nc1ccnc(-c2cccnc2)n1)c1ccc(Cl)c(Cl)c1	0	0	0	0	0	0
CC(=O)Oc1c(C)cc(O)c2ccccc12	0	0	0	62	0	0
Cc1ccc2[nH]c3c(c2c1)CN(C(=O)CN1CCN(Cc2ccc4c(c2)OCO4)CC1)CC3	0	0	0	62	0	62
C=CCNCCCCOc1ccc(OCC)cc1	0	0	0	0	0	0
O=C(c1cccc(F)c1)N1CCN(Cc2ccco2)CC1	0	0	0	69	0	0
CS(=O)(=O)c1ccc(Cl)c(NC(=O)c2ccc3ccccc3c2)c1	0	-	-	-	0	-
CC(=O)c1c(N2CCN(C(=O)c3ccco3)CC2)nc(=S)n(-c2ccccc2)c1C	0	0	0	0	0	0
COc1cccc(OCc2nc3ccccc3[nH]2)c1	0	0	0	100.2	0	64.6
Cc1ccc(Nc2cccccc2=O)cc1	0	0	0	75.3	0	0
O=C(Cc1ccccc1)Nc1nnc(-c2cccs2)s1	0	0	0	0	0	0
COc1ccc2c(=O)cc(C(F)(F)C(F)(F)F)oc2c1	0	0	0	0	0	0
COC(=O)NCc1ccc2c(c1)OCO2	0	0	0	0	0	0
O=C(NC(Cc1ccccc1)C(=O)NCc1ccccn1)c1ccco1 (configuration not stated)	0	0	0	0	0	0
O=C(O)CC(Cc1ccc(Cl)cc1)C(=O)NCc1ccccc1 (configuration not stated)	0	-	-	-	0	-

Assay outcomes from PubChem.
